We go through four molecules from PubChem BioAssay (EPA / NIEHS).

Assay [1] can be described thus: CEETOX_H295R_ESTRADIOL: CeeTox H295R High-throughput Steroidogenesis Assay for Estradiol (AID 2283440).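 Also: estradiol secreted into medium quantified by LC-MS/MS after dansyl derivatisation.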 To be noted: actives raise or lower the signal. In a few lines:
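H295R, 48 h forskolin (10 uM) prestim → 48 h compound, 0.1% DMSO final. Estradiol in medium: MTBE extraction, dansyl chloride derivatization, LC-MS/MS. Fit bidirectional vs DMSO baseline; MTT viability in same wells.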

Assay [2] is described as follows: CEETOX_H295R_ESTRONE: CeeTox H295R High-throughput Steroidogenesis Assay for Estrone (AID 2283441).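 Also: estrone secreted into medium measured by LC-MS/MS after dansyl derivatization.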 To be noted: actives raise or lower the signal. In a few lines:
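H295R cells prestimulated 48 h with 10 uM forskolin, then exposed 48 h to chemicals in 0.1% DMSO final; estrone in medium extracted with MTBE, dansyl-derivatized, quantified by HPLC-MS/MS; bidirectional fitting versus DMSO, viability by MTT.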

The nature of assay [3]: CEETOX_H295R_PROG: CeeTox H295R High-throughput Steroidogenesis Assay for Progesterone (PROG) (AID 2283442). The settings on record: actives raise or lower the signal. In a few lines: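 Progesterone read-out: HPLC-MS/MS on MTBE extracts of conditioned medium after 48 h chemical exposure of forskolin-primed (10 uM, 48 h) H295R cells. Gain or loss of signal was fitted relative to DMSO baseline.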

Read-out in assay [4]: Fatty acid synthase (Homo sapiens) (UniProt P49327)
The assay is described as follows: LTEA_HepaRG_FASN: Life Technologies and Expression Analysis (LTEA) Assay for Fatty Acid Synthase (FASN) using HepaRG (AID 2283448). The settings on record: mRNA level, 48 h; actives raise or lower the signal. In a few lines: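 Differentiated HepaRG cells in serum-free induction medium exposed 48 h in duplicate to eight half-log concentrations, top 100 uM, 0.5% DMSO. FASN mRNA by qRT-PCR normalised to ACTB, GAPDH, POLR2A; bidirectional fit versus DMSO.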

Read-out in assay [5]: Cyclin D2 (CCND2), CCND2 (gene 894)
The experiment in a line: LTEA_HepaRG_CCND2: Life Technologies and Expression Analysis (LTEA) Assay for Cyclin D2 (CCND2) using HepaRG (AID 2283449).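 Also: CCND2 transcript measured by TaqMan qRT-PCR and normalised to three housekeeping genes.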 To be noted: mRNA level, 48 h; actives raise or lower the signal. In a few lines:
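Chemicals in 0.5% DMSO, eight half-log concentrations from 100 uM top, were applied in duplicate for 48 h to human HepaRG cells in serum-free induction medium. CCND2 mRNA by TaqMan qRT-PCR, normalised to ACTB/GAPDH/POLR2A; bidirectional fit versus DMSO.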

Read-out in assay [6]: Cyclin D1 (CCND1), CCND1 (gene 595)
The assay is described as follows: LTEA_HepaRG_CCND1: Life Technologies and Expression Analysis (LTEA) Assay for Cyclin D1 (CCND1) using HepaRG (AID 2283451). To be noted: mRNA level, 48 h; actives raise or lower the signal. Put shortly:
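qRT-PCR (Fluidigm 96.96 array) read-out of transcript level, housekeeping-normalized (ACTB/GAPDH/POLR2A). HepaRG cells, 48 h chemical exposure, 8-point half-log series from 100 uM, 0.5% DMSO vehicle; gain or loss relative to DMSO baseline.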

Read-out in assay [7]: flavin-containing dimethylaniline monooxygenases 3 (FMO3), FMO3 (gene 2328)
The experiment in a line: LTEA_HepaRG_FMO3: Life Technologies and Expression Analysis (LTEA) Assay for flavin-containing dimethylaniline monooxygenases 3 (FMO3) using HepaRG (AID 2283453). The settings on record: mRNA level, 48 h; actives raise or lower the signal. Put shortly:
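Differentiated HepaRG cells in serum-free induction medium, exposed 48 h in duplicate to 8 half-log concentrations up to 100 uM in 0.5% DMSO. FMO3 mRNA by qRT-PCR, normalized to ACTB, GAPDH, POLR2A; bidirectional fit vs DMSO.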

Read-out in assay [8]: Cytochrome P450 (CYP1A1), CYP1A1 (gene 1543)
The experiment in a line: LTEA_HepaRG_CYP1A1: Life Technologies and Expression Analysis (LTEA) Assay for Cytochrome P450 (CYP1A1) using HepaRG (AID 2283454). The settings on record: mRNA level, 48 h; actives raise or lower the signal. Put shortly: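 qRT-PCR read-out: CYP1A1 transcript normalized to three housekeeping genes, fitted bidirectionally against 0.5% DMSO vehicle baseline. Human HepaRG cells, 48 h chemical exposure, 8-point half-log series topping at 100 uM.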

Read-out in assay [9]: CFLAR gene, CFLAR (gene 8837)
The assay is described as follows: LTEA_HepaRG_CFLAR: Life Technologies and Expression Analysis (LTEA) Assay for CFLAR gene using HepaRG (AID 2283455). The settings on record: mRNA level, 48 h; actives raise or lower the signal. In a few lines: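 Differentiated HepaRG cells in serum-free induction medium were exposed 48 h in duplicate to eight half-log concentrations up to 100 uM in 0.5% DMSO; mRNA measured by TaqMan qRT-PCR, normalized to ACTB, GAPDH, POLR2A; bidirectional fitting versus DMSO.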

Read-out in assay [10]: Forkhead box O1 (FOXO1), FOXO1 (gene 2308)
The experiment in a line: LTEA_HepaRG_FOXO1: Life Technologies and Expression Analysis (LTEA) Assay for Forkhead box O1 (FOXO1) using HepaRG (AID 2283456). To be noted: mRNA level, 48 h; actives raise or lower the signal. In a few lines:
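Differentiated HepaRG cells, in serum-free induction medium with 0.5% DMSO, exposed 48 h in duplicate to 8-point half-log series from 100 uM. FOXO1 mRNA measured by TaqMan qRT-PCR, normalized to ACTB, GAPDH, POLR2A; bidirectional fit versus DMSO.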

Read-out in assay [11]: growth arrest and DNA damage 45 (GADD45A), GADD45A (gene 1647)
The experiment in a line: LTEA_HepaRG_GADD45A: Life Technologies and Expression Analysis (LTEA) Assay for growth arrest and DNA damage 45 (GADD45A) using HepaRG (AID 2283458). To be noted: mRNA level, 48 h; actives raise or lower the signal. Put shortly: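 Differentiated HepaRG cells exposed 48 h in serum-free induction medium to 8 concentrations, top 100 uM in half-log steps, 0.5% DMSO. GADD45A mRNA quantified by qRT-PCR, normalized to ACTB, GAPDH and POLR2A; bidirectional fit versus DMSO.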

Read-out in assay [12]: Forkhead box O3 (FOXO3), FOXO3 (gene 2309)
The assay is described as follows: LTEA_HepaRG_FOXO3: Life Technologies and Expression Analysis (LTEA) Assay for Forkhead box O3 (FOXO3) using HepaRG (AID 2283459). To be noted: mRNA level, 48 h; actives raise or lower the signal. In a few lines:
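Differentiated human HepaRG cells, 48 h post-plating, exposed in duplicate for 48 h in serum-free induction medium; 8-point half-log series from 100 uM in 0.5% DMSO. FOXO3 mRNA by TaqMan qRT-PCR, normalized to ACTB/GAPDH/POLR2A; bidirectional fit versus DMSO.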

Assay [13] in a line: CEETOX_H295R_CORTIC: CeeTox H295R High-throughput Steroidogenesis Assay for Corticosterone (CORTIC) (AID 2283437).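 Also: corticosterone secreted into medium quantified by mass spectrometry.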 To be noted: actives raise or lower the signal. Put shortly:
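H295R adrenal cells prestimulated 48 hours with 10 uM forskolin, then exposed 48 hours to chemical in 0.1% DMSO. Corticosterone in medium measured by HPLC-MS/MS after MTBE extraction; MTT viability in the same wells; bidirectional fit versus DMSO.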

Assay [14] in a line: CEETOX_H295R_CORTISOL: CeeTox H295R High-throughput Steroidogenesis Assay for Cortisol (AID 2283438).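 Also: cortisol secreted into medium quantified by LC-MS/MS.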 To be noted: actives raise or lower the signal. Put shortly:
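Forskolin-primed H295R cells (10 uM, 48 h) treated 48 h with test chemical in 0.1% DMSO. Cortisol in medium quantified by MTBE extraction and HPLC-MS/MS; bidirectional fit vs DMSO, MTT viability in same wells.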

The nature of assay [15]: CEETOX_H295R_DOC: CeeTox H295R High-throughput Steroidogenesis Assay for DOC (AID 2283439). To be noted: actives raise or lower the signal. In a few lines:
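H295R cells prestimulated 48 h with 10 uM forskolin, then exposed 48 h to test chemical (0.1% DMSO final). Medium 11-deoxycorticosterone measured by HPLC-MS/MS after MTBE extraction; bidirectional fit vs DMSO, viability checked by MTT in same wells.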

Read-out in assay [16]: Tumor necrosis factor receptor superfamily member 6 (Homo sapiens) (UniProt P25445)
The assay is described as follows: LTEA_HepaRG_FAS: Life Technologies and Expression Analysis (LTEA) Assay for Fas cell surface death receptor (FAS) using HepaRG (AID 2283447). To be noted: mRNA level, 48 h; actives raise or lower the signal. Put shortly: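 Differentiated HepaRG cells in serum-free induction medium were exposed 48 h to 8 half-log concentrations up to 100 uM in 0.5% DMSO, in duplicate. FAS mRNA was measured by qRT-PCR normalised to ACTB, GAPDH and POLR2A; bidirectional fit versus DMSO.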

Read-out in assay [17]: Cyclin Dependent Kinase Inhibitor 1A (CDKN1A), CDKN1A (gene 1026)
The experiment in a line: LTEA_HepaRG_CDKN1A: Life Technologies and Expression Analysis (LTEA) Assay for Cyclin Dependent Kinase Inhibitor 1A (CDKN1A) using HepaRG (AID 2283450). The settings on record: mRNA level, 48 h; actives raise or lower the signal. In a few lines: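 HepaRG, 48 h dosing, 8-pt half-log series from 100 uM top, 0.5% DMSO vehicle, duplicates. Readout: TaqMan qRT-PCR of CDKN1A transcript, housekeeping-normalized (ACTB, GAPDH, POLR2A). Up/down curve fit relative to DMSO.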

Read-out in assay [18]: catalase (CAT), CAT (gene 847)
The assay is described as follows: LTEA_HepaRG_CAT: Life Technologies and Expression Analysis (LTEA) Assay for catalase (CAT) using HepaRG (AID 2283452). To be noted: mRNA level, 48 h; actives raise or lower the signal. In a few lines:
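HepaRG cells in serum-free induction medium, 0.5% DMSO vehicle, exposed 48 h in duplicate over 8 half-log concentrations from 100 uM. CAT mRNA measured by qRT-PCR, normalized to ACTB, GAPDH, POLR2A; bidirectional fit versus DMSO.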

Each structure is given as a SMILES string. The source made the active and inactive calls. The calls were made as follows: active = hit-call score of the fitted dose curve at least 0.9, where 1 is the maximum; inactive = score below 0.9.

Sequence of Fatty acid synthase (Homo sapiens) (P49327 whole entry, looked up): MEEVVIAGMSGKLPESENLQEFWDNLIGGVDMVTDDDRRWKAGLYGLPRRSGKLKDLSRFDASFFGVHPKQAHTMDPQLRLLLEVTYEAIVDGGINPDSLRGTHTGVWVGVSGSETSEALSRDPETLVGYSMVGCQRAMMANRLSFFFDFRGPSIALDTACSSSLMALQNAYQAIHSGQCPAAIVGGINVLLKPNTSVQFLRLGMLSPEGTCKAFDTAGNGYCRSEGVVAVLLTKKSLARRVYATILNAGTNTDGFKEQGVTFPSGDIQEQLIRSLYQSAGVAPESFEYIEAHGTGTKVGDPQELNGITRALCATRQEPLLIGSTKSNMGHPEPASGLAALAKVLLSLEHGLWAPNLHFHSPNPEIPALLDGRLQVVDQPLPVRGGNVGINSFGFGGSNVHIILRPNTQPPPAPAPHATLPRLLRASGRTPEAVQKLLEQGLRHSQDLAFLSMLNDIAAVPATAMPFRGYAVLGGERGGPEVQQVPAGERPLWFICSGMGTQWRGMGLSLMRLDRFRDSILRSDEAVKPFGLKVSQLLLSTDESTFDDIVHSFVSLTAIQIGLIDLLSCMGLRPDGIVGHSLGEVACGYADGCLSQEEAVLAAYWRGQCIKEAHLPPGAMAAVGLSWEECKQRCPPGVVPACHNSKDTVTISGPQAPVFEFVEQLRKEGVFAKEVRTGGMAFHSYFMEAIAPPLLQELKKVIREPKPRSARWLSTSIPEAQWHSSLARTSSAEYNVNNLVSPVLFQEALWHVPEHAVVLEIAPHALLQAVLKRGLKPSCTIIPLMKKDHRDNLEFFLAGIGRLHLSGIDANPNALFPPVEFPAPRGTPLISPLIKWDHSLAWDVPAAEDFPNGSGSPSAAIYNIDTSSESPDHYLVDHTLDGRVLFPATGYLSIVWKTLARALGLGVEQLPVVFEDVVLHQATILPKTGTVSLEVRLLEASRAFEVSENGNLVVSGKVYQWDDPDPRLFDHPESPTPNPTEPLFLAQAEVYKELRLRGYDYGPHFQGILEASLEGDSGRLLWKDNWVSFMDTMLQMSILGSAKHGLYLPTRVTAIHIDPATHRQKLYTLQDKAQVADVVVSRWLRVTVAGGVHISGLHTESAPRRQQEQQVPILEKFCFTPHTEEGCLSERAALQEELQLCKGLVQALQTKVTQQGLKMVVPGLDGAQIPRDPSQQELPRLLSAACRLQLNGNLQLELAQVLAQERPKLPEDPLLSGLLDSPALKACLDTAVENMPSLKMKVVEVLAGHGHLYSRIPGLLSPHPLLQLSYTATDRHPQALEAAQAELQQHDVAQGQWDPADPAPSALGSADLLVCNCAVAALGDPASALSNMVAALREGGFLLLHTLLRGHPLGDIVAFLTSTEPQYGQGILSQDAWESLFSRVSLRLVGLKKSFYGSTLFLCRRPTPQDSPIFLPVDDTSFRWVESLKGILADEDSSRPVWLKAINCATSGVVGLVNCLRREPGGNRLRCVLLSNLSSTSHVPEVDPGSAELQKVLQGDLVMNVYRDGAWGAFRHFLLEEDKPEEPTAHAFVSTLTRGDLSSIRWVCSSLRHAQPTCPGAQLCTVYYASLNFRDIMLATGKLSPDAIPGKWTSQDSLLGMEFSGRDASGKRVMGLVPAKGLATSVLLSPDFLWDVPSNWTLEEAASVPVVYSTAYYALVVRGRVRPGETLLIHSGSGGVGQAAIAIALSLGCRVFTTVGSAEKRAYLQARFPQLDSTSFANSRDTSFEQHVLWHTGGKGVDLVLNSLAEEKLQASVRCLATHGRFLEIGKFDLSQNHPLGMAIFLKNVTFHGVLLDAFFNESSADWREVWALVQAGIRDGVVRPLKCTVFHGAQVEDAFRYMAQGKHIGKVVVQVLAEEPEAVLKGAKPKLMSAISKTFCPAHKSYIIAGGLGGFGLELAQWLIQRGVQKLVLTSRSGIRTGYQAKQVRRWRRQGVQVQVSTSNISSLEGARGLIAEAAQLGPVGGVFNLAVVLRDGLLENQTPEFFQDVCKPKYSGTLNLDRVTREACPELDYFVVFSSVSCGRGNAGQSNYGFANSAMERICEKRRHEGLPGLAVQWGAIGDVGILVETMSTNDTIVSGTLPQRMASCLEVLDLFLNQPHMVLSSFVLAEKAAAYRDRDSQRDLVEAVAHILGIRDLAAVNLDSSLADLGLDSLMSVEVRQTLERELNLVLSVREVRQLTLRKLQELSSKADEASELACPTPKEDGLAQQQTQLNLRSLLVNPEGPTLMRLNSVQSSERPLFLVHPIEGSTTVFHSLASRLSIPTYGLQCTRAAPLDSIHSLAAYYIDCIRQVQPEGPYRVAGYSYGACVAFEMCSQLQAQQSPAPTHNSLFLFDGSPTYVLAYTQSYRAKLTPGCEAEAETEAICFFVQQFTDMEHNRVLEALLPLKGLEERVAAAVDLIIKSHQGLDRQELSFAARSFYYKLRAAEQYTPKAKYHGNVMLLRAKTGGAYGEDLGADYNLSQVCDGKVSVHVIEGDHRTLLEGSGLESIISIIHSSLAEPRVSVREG

As to `O=C1C2CC=CCC2C(=O)N1SC(Cl)(Cl)Cl` (configuration not stated), the result in assay [1], in assay [2], in [3], in assay [5], in [6] and in [7] was inactive. The call in assay [9], in assay [11] and in assay [12] was inactive. Further, the AC50 is 70.9 µM (active) in [4], 38.8 µM (active) in assay [8] and 77.1 µM (active) in assay [10].

Take `Nc1cnn(-c2ccccc2)c(=O)c1Cl`: the outcome in assay [13], in assay [14], in assay [15], in assay [1], in assay [2] and in [3] was inactive. Moreover, the call in assay [16], in assay [4], in assay [5], in assay [6], in assay [7] and in assay [9] was inactive. For the same molecule, the molecule was called inactive in assay [10], in assay [11] and in [12]. Further, the half-maximal activity concentration (AC50) in [8] is 71.7 µM (active).

`CNC(=O)Oc1cccc2ccccc12`: the call in assay [3], in assay [16], in assay [4], in [17], in assay [6] and in assay [7] was inactive. The molecule was classed as inactive in [8], in [9], in [10], in [11] and in [12]. Also, in assay [5], the AC50 is 19.3 nM (active).

As to `C=C(C)CN(CC)c1c([N+](=O)[O-])cc(C(F)(F)F)cc1[N+](=O)[O-]`, the call in [16], in assay [4], in assay [5], in [17], in assay [6] and in assay [18] was inactive. Further, the molecule was classed as inactive in assay [7], in [9], in assay [10], in [11] and in assay [12]. Moreover, the AC50 in [8] was 44.4 µM (active).

As a reminder, the AC50 is the concentration giving half of the maximal activity seen.
